Measurements reported in PubChem BioAssay (Tox21).
Records with an inconclusive call do not appear. Calls of active or inactive are those of the source. Unless noted, the call rests on the fitted dose curve; in most records, active means well fitted curve in the direction sought with a large enough effect in the repeat runs; inconclusive means weak or mixed curves; inactive means no such curve, though single readings can be large; an effect the other way counts as inactive or inconclusive.

Columns and labels:
[1] = qHTS assay to identify aromatase inhibitors - cell viability counter screen (AID 743084);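 further: cells stimulated with testosterone during compound exposure; nearly all actives have a fitted effect of over 55% in size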
[2] = molecular target: Aryl hydrocarbon receptor (Homo sapiens) (UniProt P35869); assay: qHTS assay to identify small molecule that activate the aryl hydrocarbon receptor (AhR) signaling pathway (AID 743085);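 further: HG2L7.5c1 human HepG2 liver cells with stably integrated DRE-driven firefly reporter; series mostly up to about 70 µM; nearly all actives have a fitted effect of over 15% in size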
How it was run: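 Luminescence (ONE-Glo) from a dioxin-responsive-element luciferase reporter in HG2L7.5c1 HepG2 cells after 24 hr compound exposure at 37C; viability measured by CellTiter-Fluor fluorescence beforehand.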

[3] = qHTS assay to identify small molecule that activate the aryl hydrocarbon receptor (AhR) signaling pathway - cell viability counter screen (AID 743086);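 further: HepG2 liver cells carrying the AhR DRE luciferase reporter; series mostly up to about 70 µM; nearly all actives have a fitted effect of over 45% in size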
How it was run: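 Cytotoxicity counter screen: CellTiter-Fluor signal (30 min, 37 C) in 4000 HepG2 cells/well carrying the DRE-luciferase reporter, following 24 h compound exposure at 37 C.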

[4] = qHTS assay to identify small molecule antagonists of the peroxisome proliferator-activated receptor gamma (PPARg) signaling pathway - cell viability counter screen (AID 743194); further: nearly all actives have a fitted effect of over 55% in size
How it was run: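 Viability was measured as CellTiter-Glo luminescence in GeneBLAzer PPARg UAS-bla HEK293H cells. These cells had been exposed 17 h at 37 C to compounds together with rosiglitazone at 50 nM final, with the beta-lactamase readout taken in the same wells.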

[5] = qHTS assay for small molecule agonists of the antioxidant response element (ARE) signaling pathway (AID 743202; active means well fitted activation curve with a large enough effect in the signal ratio in the repeat runs, not every such curve was filed as active; the % refers to the signal ratio)
How it was run: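 After 16 hours of compound treatment at 37 C, HepG2 cells with a stably integrated ARE-driven beta-lactamase reporter were loaded 2 hours at room temperature with LiveBLAzer B/G FRET substrate and fluorescence intensity measured.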

[6] = qHTS assay for small molecule agonists of the antioxidant response element (ARE) signaling pathway - cell viability counter screen (AID 743203; calls by dose curve; further: nearly all actives have a fitted effect of over 55% in size)
How it was run: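 Measured in the same wells as the beta-lactamase ARE reporter, this read-out is CellTiter-Glo luminescence from HepG2 ARE-bla cells given compounds for 16 hrs.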

[7] = qHTS assay for small molecule activators of the heat shock response signaling pathway - cell viability counter screen (AID 743209); further: nearly all actives have a fitted effect of over 50% in size
How it was run: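 Same-well multiplex: after 2.5 h room-temperature incubation with LiveBLAzer B/G substrate and fluorescence reading, CellTiter-Glo reagent was added to HSE-bla HeLa cells that had received compound for 5 h at 37 C; luminescence read after 30 min.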

[8] = qHTS assay for small molecule activators of the heat shock response signaling pathway (AID 743210; active means well fitted activation curve with a large enough effect in the signal ratio in the repeat runs, with a control signal flat, not every such curve was filed as active; the % refers to the signal ratio; further: series mostly up to about 63 µM)
How it was run: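 Compound exposure lasted 5 h at 37 C in HeLa cells carrying a heat-shock-element-driven beta-lactamase reporter. Read-out: fluorescence intensity after 2.5 h room-temperature loading with LiveBLAzer B/G FRET substrate.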

[9] = qHTS assay to identify small molecule agonists of the peroxisome proliferator-activated receptor delta (PPARd) signaling pathway - cell viability counter screen (AID 743211); further: nearly all actives have a fitted effect of over 55% in size
How it was run: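 Viability was measured as CellTiter-Glo luminescence (30 min, room temperature) in the same wells as the beta-lactamase readout. GeneBLAzer PPARd UAS-bla HEK293H cells received compound after 5 h plating and were incubated 17 h at 37 C.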

[10] = molecular target: Peroxisome proliferator-activated receptor delta (Homo sapiens) (UniProt Q03181); assay: qHTS assay to identify small molecule agonists of the peroxisome proliferator-activated receptor delta (PPARd) signaling pathway (AID 743212; calls by dose curve)
How it was run: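 Beta-lactamase reporter readout: a ratiometric FRET signal from the LiveBLAzer substrate after 2 h at room temperature. Compound exposure at 37 °C in PPARδ-bla HEK293H cells driven by an upstream activator sequence.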

[11] = qHTS assay to identify small molecule antagonists of the peroxisome proliferator-activated receptor delta (PPARd) signaling pathway - cell viability counter screen (AID 743213); further: nearly all actives have a fitted effect of over 50% in size
How it was run: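 CellTiter-Glo was added to PPARd-bla HEK293H wells following 17 h compound treatment in the presence of 300 nM L165041. Luminescence was recorded after 30 min at room temperature.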

[12] = molecular target: Peroxisome proliferator-activated receptor delta (Homo sapiens) (UniProt Q03181); assay: qHTS assay to identify small molecule antagonists of the peroxisome proliferator-activated receptor delta (PPARd) signaling pathway (AID 743215; active means well fitted inhibition curve with a large enough effect in the signal ratio in the repeat runs, not every such curve was filed as active; the % refers to the signal ratio;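 further: cells stimulated with agonist L165041 at 300 nM final during compound exposure; series mostly up to about 62 µM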)
How it was run: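 Fluorescence from cleaved LiveBLAzer B/G FRET substrate (2 h, room temperature) reports PPARd-driven beta-lactamase in HEK293H UAS-bla cells. Cells had been treated 17 h at 37 C with compound plus 300 nM final L165041.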

[13] = qHTS assay to identify small molecule agonists of the farnesoid-X-receptor (FXR) signaling pathway - cell viability counter screen (AID 743218); further: nearly all actives have a fitted effect of over 45% in size
How it was run: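 Readout: CellTiter-Glo luminescence, 30 min RT, multiplexed after the FXR-bla FRET reading. HEK 293T FXR-UAS-bla cells received compound 5 h post-plating and were incubated 16 h at 37 C.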

[14] = qHTS assay to identify small molecule antagonists of the farnesoid-X-receptor (FXR) signaling pathway - cell viability counter screen (AID 743221; active means well fitted cell-killing curve with a large enough effect in the repeat runs, not every such curve was filed as active; further: nearly all actives have a fitted effect of over 50% in size)
How it was run: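 Cytotoxicity counter screen run in the FXR-bla reporter wells: HEK 293T cells exposed to compound with 50 uM (final) chenodeoxycholic acid for 16 h, 37 C, then viability measured by CellTiter-Glo luminescence after 30 min, room temperature.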

[15] = molecular target: Vitamin D3 receptor (Homo sapiens) (UniProt P11473); assay: qHTS assay to identify small molecule agonists of the vitamin D receptor (VDR) signaling pathway (AID 743222; calls by dose curve)
How it was run: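 Following 4 h attachment at 37C, VDR-bla cells (2,000 per well) received DMSO-dissolved compounds or controls. After 16 h incubation, LiveBLAzer B/G FRET substrate was added and fluorescence read 2 h later at room temperature.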

[16] = molecular target: Vitamin D3 receptor (Homo sapiens) (UniProt P11473); assay: qHTS assay to identify small molecule antagonists of the vitamin D receptor (VDR) signaling pathway (AID 743223; active means well fitted inhibition curve with a large enough effect in the signal ratio in the repeat runs, not every such curve was filed as active; the % refers to the signal ratio)
How it was run: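 Antagonist mode: compound added to VDR-bla cells alongside agonist 1alpha,25-dihydroxyvitamin D3 (3 nM final), incubation 16 h at 37C. Read-out is LiveBLAzer FRET fluorescence, 2 h at room temperature.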

[17] = molecular target: Peroxisome proliferator-activated receptor gamma (Homo sapiens) (UniProt P37231); assay: qHTS assay to identify small molecule agonists of the peroxisome proliferator-activated receptor gamma (PPARg) signaling pathway (AID 743094; active means well fitted activation curve with a large enough effect in the signal ratio in the repeat runs, not every such curve was filed as active; the % refers to the signal ratio)
How it was run: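 Cell-based bla reporter, HEK293H background, PPARg-driven UAS. Pre-incubation 5 h, 37C, 5% CO2. Compound 17 h, 37C. Substrate 1 h RT; fluorescence.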

[18] = molecular target: Bile acid receptor (Homo sapiens) (UniProt Q96RI1); assay: qHTS assay to identify small molecule antagonists of the farnesoid-X-receptor (FXR) signaling pathway (AID 743217; active means well fitted inhibition curve with a large enough effect in the signal ratio in the repeat runs, not every such curve was filed as active; the % refers to the signal ratio)
How it was run: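 FRET fluorescence after 2 h room-temperature LiveBLAzer loading gives the readout. Prior step: FXR-bla HEK 293T cells, seeded and incubated 5 h, received test compounds plus 50 uM final CDCA for 16 h at 37 °C.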

[19] = molecular target: Bile acid receptor (Homo sapiens) (UniProt Q96RI1); assay: qHTS assay to identify small molecule agonists of the farnesoid-X-receptor (FXR) signaling pathway (AID 743220; active means well fitted activation curve with a large enough effect in the signal ratio in the repeat runs, not every such curve was filed as active; the % refers to the signal ratio)
How it was run: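 FXR-UAS-bla HEK 293T cells carrying a UAS-driven beta-lactamase reporter were plated for 5 h at 37C/5% CO2, then exposed to DMSO-dissolved Tox21 10K compounds for 16 h at 37C. A LiveBLAzer B/G FRET substrate was loaded for 2 h at room temperature before fluorescence reading.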

Measured: Potency

Peroxisome proliferator-activated receptor gamma (Homo sapiens), sequence (P37231 whole entry, looked up): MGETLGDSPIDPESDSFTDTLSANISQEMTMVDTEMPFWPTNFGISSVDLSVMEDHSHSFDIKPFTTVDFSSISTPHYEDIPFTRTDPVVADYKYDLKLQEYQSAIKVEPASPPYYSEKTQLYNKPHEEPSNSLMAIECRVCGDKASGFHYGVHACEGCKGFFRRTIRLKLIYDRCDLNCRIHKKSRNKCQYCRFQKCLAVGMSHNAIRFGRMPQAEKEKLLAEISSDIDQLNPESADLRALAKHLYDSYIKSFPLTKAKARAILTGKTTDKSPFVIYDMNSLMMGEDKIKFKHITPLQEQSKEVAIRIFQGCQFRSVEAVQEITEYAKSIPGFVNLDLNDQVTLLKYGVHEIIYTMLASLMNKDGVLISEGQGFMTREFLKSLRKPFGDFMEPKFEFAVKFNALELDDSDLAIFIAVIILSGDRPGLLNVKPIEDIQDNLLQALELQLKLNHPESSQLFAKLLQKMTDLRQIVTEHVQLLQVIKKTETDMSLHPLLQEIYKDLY
Aryl hydrocarbon receptor (Homo sapiens), sequence (P35869 whole entry, looked up): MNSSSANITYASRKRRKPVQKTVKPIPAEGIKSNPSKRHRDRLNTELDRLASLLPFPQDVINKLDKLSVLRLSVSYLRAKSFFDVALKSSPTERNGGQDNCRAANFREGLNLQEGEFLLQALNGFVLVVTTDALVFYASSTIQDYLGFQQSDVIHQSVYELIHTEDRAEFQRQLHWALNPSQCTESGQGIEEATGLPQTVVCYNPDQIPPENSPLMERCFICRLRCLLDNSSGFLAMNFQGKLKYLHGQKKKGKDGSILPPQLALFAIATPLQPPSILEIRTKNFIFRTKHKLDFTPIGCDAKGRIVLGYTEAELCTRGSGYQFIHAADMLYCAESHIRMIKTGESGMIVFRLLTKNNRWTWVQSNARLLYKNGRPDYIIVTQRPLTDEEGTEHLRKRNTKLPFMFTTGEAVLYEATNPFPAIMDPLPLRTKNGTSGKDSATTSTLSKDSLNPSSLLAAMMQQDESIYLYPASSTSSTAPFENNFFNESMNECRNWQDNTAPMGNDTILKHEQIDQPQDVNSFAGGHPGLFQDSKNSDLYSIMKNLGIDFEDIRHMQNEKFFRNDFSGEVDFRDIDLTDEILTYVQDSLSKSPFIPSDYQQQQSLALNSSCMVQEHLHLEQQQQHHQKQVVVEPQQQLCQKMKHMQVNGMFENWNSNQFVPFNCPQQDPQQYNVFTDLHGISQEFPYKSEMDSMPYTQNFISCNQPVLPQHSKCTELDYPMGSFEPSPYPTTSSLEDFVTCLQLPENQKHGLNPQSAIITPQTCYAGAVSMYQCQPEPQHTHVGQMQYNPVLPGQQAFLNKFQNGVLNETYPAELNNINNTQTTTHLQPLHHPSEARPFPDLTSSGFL
Vitamin D3 receptor (Homo sapiens), sequence (P11473 whole entry, looked up): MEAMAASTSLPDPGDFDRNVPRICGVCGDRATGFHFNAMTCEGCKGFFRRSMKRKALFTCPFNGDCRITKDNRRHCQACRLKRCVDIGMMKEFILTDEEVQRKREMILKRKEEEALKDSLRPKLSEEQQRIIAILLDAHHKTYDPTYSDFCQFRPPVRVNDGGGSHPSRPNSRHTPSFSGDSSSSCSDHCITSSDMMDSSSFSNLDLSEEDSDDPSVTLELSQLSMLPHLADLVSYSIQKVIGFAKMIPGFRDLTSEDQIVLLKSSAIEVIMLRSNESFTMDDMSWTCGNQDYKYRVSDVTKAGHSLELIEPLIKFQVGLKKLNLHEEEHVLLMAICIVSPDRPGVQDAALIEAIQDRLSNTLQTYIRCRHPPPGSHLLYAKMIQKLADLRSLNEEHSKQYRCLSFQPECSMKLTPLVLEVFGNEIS
Bile acid receptor (Homo sapiens), sequence (Q96RI1 whole entry, looked up): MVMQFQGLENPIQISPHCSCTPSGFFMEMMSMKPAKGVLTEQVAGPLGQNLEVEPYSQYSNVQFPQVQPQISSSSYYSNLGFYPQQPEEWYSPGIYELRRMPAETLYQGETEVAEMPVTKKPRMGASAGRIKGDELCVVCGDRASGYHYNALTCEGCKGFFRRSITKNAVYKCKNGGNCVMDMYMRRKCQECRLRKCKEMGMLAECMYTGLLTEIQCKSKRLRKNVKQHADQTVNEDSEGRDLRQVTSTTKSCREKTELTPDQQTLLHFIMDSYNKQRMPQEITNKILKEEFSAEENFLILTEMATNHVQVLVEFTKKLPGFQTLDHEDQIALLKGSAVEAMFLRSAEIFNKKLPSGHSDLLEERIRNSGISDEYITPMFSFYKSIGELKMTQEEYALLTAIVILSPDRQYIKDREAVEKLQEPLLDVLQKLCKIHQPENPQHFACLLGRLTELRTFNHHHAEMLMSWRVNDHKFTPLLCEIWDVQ
Peroxisome proliferator-activated receptor delta (Homo sapiens), sequence (Q03181 whole entry, looked up): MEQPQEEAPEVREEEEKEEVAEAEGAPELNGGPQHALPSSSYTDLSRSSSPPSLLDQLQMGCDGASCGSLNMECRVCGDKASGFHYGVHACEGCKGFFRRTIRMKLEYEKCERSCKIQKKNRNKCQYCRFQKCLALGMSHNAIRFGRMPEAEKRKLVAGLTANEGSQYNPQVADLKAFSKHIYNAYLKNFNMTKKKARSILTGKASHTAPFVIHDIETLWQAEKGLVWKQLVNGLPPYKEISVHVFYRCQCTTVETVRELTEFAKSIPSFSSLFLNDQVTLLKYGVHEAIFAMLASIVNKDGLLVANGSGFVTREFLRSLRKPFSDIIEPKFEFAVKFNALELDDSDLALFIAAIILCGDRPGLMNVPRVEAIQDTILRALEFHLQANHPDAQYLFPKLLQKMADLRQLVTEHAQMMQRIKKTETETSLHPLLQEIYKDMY

OC[C@H]1O[C@H](O[C@]2(CCl)O[C@H](CCl)[C@@H](O)[C@@H]2O)[C@H](O)[C@@H](O)[C@H]1Cl
not listed: [17] | [18] | [19]
inactive: all other assays above

C=C(C)C(=O)OCC(C)O (stereo not drawn)
not listed: [17] | [18] | [19]
inactive: all other assays above

CNNCc1ccc(C(=O)NC(C)C)cc1
not listed: [10] | [12] | [17] | [18] | [19]
inactive: all other assays above

O=CC(=O)c1ccccc1
not listed: [7] | [8] | [15] | [16] | [18] | [19]
inactive: all other assays above

CCCCOC(=O)c1ccc(O)cc1
inactive: all assays above

O=C1c2c(O)cccc2Cc2cccc(O)c21
not listed: [5] | [12] | [15] | [16]
inactive: all other assays above
